From PubChem
Hits are enriched below; roughly 17% of the tested compounds scored in any of these assays.
ClpP mod: qHTS Assay for Activators of ClpP; purified B. subtilis ClpP, FRET peptide cleavage, 20 min; Potency, µM (highest dose often 57.5 µM), without a hit: top-dose activity change, negative = active; actives 1.9% (n = 340,000); AID 651965, 2013; active = well fitted falling curve with a large enough effect; inconclusive = small, poorly fitted or top-dose-only effect; inactive = no such curve, though single readings can be large or run the other way; also: the source files actives as falling curves though it sought activators and does not explain the sign; nearly all actives have a fitted effect of over 65% in size
Target sequence (P80244 whole entry, looked up): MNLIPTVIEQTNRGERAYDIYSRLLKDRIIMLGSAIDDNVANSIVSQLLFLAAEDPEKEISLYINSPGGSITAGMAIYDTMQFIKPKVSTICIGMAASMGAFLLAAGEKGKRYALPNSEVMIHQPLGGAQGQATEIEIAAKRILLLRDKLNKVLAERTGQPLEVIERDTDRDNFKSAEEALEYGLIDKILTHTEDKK
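ClpP 10 microg/mL final, pH 8 Tris/KCl buffer with BSA, glycerol, Tween-20; compound pinned in; FRET-FV substrate; RT 20 min; Ex320/Em430; ΔFRET vs ADEP 5.8 microM, DMSO, no enzyme.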
TDP1 block: blocks human tyrosyl-DNA phosphodiesterase 1 | Q9NUW8 | recombinant TDP1, AlphaScreen DNA substrate cleavage | Potency, µM (top dose mostly 130 µM), for inactives: top-dose activity change, negative = inhibition, actives largely listed as inhibitors | actives 0.28% (n = 350,000); also: % is scaled to controls: 0 for no effect and ±100 for the full control effect; nearly all actives have a fitted effect of over 40% in size
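Recombinant human Tdp1 (E. coli-expressed, 1 nM final) preincubated with compounds 15 min at room temperature, then 5'-biotin/3'-phosphotyrosine-FITC DNA substrate (15 nM final) added for 5 min. AlphaScreen beads (10 ug/ml final) added 10 min; cleavage lowers signal.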
TDP1 cell noCPT: qHTS for Inhibitors of human tyrosyl-DNA phosphodiesterase 1 (TDP1): qHTS in cells in absence of CPT; Potency, µM (highest dose often 46.2 µM), for inactives: top-dose activity change, negative = growth inhibition, actives largely listed as inhibitors; DT40 Tdp1-/- hTDP1 cells, no CPT, ATP luminescence, 48 h; AID 686978, 2013; actives 15% (n = 420,000); also: % is scaled to controls: 0 for no effect and ±100 for the full control effect; nearly all actives have a fitted effect of over 55% in size
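Growth of hTDP1-complemented DT40 Tdp1-knockout cells is measured by ATP luminescence after at least 48 hr compound exposure at 37 °C, with DMSO substituting for the 20 nM CPT used in the parallel screen.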
TDP1 cell CPT: growth inhibition of DT40 Tdp1-/-;hTDP1 cells with camptothecin (screen for TDP1 inhibitors); chicken DT40 Tdp1-/-;hTDP1 cells + 20 nM CPT, ATP luminescence, 48 h; Potency, µM (top dose mostly 46.2 µM), without a hit: top-dose activity change, negative = growth inhibition, actives largely listed as inhibitors; actives 12% (n = 420,000); AID 686979; also: % is scaled to controls: 0 for no effect and ±100 for the full control effect; nearly all actives have a fitted effect of over 55% in size
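Chicken DT40 Tdp1-/- cells stably complemented with human TDP1 were seeded at 400 cells/well in medium containing 20 nM camptothecin, exposed to pin-transferred compounds, and grown at 37 °C for at least 48 hr. Viability was read as ATP luminescence.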
* marks the source's active call; other numbers are inactive results; ? = inconclusive; . = not tested or not shown; [ ] = remark or other dose. Unless noted, calls follow the shape of the dose curve; as a rule, active = well fitted curve in the direction sought with a large enough effect; inconclusive = small, poorly fitted or top-dose-only effect, or another doubt; inactive = no such curve, though single readings can be large; an effect the other way counts as inactive or inconclusive. Potency is read from the fitted curve at half-maximal effect.

SMILES | ClpP mod | TDP1 block | TDP1 cell noCPT | TDP1 cell CPT
COc1ccc(Cl)cc1C(=O)NCC(c1ccco1)N1CCCC1 (stereo not given) | -9% | 3% | 0% | -26%
CN1CC=C2C(C#N)=C(N)C(C#N)(C#N)[C@H](c3cccs3)[C@H]2C1 | -5% | 0% | 15µM* | ?
CCc1ccc(CNC(=O)c2cnc3sc(N(CC)CC)nn3c2=O)cc1 | 13µM* | -1% | ? | 13µM*
C[C@H](CO)N1C[C@H](C)[C@@H](CN(C)C(=O)c2ccc(F)cc2)Oc2cc(Br)ccc2S1(=O)=O | 2% | . | 13µM* | 26µM*
O=C(CSc1ccc2c(c1)OCCO2)Nc1ccc2c(c1)OCO2 | 0% | -1% | ? | ?
O=C(NCCCN1CCOCC1)c1cc2c(=O)[nH]c3ccccc3c2s1 | -10% | 3% | ? | ?
O=C(Nc1nc2n(n1)C(c1ccccc1)C=C(c1ccc(Cl)cc1)N2)c1ccco1 (stereo not given) | 4% | . | 23µM* | 21µM*
Cc1cc(NC(=O)CSC2=Nc3ccccc3C3=NC(Cc4ccccc4)C(=O)N23)n[nH]1 (stereo not given) | -23% | 7% | -21% | -11%
CC1Cc2ccccc2N1C(=O)COC(=O)CCc1nc2ccccc2c(=O)[nH]1 (stereo not given) | . | -2% | 18µM* | 29µM*
O=C(COC(=O)c1ccc(Cl)c(S(=O)(=O)NCc2ccccc2)c1)NC1CC1 | -1% | 1% | 2% | -16%
CC(C)(C)OC(=O)N1CCC(NC(=O)c2ncn(Cc3ccccc3)c2C(=O)NC2CCN(C(=O)OC(C)(C)C)CC2)CC1 | 2% | 3% | ? | 23µM*
COCc1ccc(CN2Cc3ccccc3OC(c3ccccc3F)C2)o1 (stereo not given) | . | . | -30% | 4%[9.04 µM]
CCOC(=O)c1cnc2ccc(Cl)cc2c1Nc1ccc(OCC)cc1 | -4% | . | ? | ?
CC(=O)Nc1ccc(N=Nc2ccc(O)cc2)cc1 | 1% | 0% | ? | 15µM*
O=c1cc(-c2ccccc2Cl)oc2c(NS(=O)(=O)c3cc(Cl)cc(Cl)c3O)ccc(O)c12 | -1% | 19% | 12µM* | 9.2µM*
COc1cc(-c2nc3cnccn3c2Nc2ccc3c(c2)OCCO3)ccc1O | -4% | 6% | ? | ?
COc1cccc(C(NC(C)=O)c2nc(-c3ccc(OC)nc3)cs2)c1 (stereo not given) | 2% | . | ? | ?
COc1ccc(OCC(O)Cn2c(N3CCCCC3)nc3c2c(=O)n(C)c(=O)n3C)cc1 (stereo not given) | . | 3% | 16µM* | ?
CCC(=O)NCC(c1cccs1)N1CCOCC1 (stereo not given) | -1% | 2% | -11% | ?
CC[C@@]12C(=O)N(c3ccc(OC)cc3)C(=O)N1[C@H](c1cccc(C)c1)[C@@H]1C(=O)N(Cc3ccccc3)C(=O)[C@@H]12 | 1% | . | -1% | 4%
CC(=O)c1ccc(NC(=O)Nc2ccc3snnc3c2)cc1 | -3% | -3% | 21µM* | 12µM*
CC1(C)CC(NC(=O)COc2ccc3ccc(=O)oc3c2)CC(C)(C)N1 | 4% | 0% | 24% | -5%
COc1cc(/C=N/NC(=O)c2cc(-c3cccn3C)n[nH]2)cc(OC)c1OC | -13% | 7% | 21µM* | 21µM*
COc1ccc([N+](=O)[O-])cc1NC(=O)CCSCCc1ccccn1 | . | -3% | ? | ?
N#CC1=C(N)N(c2ccccc2)C(c2ccccc2)C1(C#N)C#N (stereo not given) | 10µM* | -6% | 15µM* | 16µM*
SMILES | ClpP mod | TDP1 block | TDP1 cell noCPT | TDP1 cell CPT
COc1cccc(N(C(=O)CCl)C(C(=O)NCCc2ccccc2)c2cccs2)c1 (stereo not given) | 0% | 4% | 4.6µM* | 4.1µM*
NC(=O)CC(NC(=O)c1ccccc1)c1ccc(NCc2ccc(F)c(F)c2)c([N+](=O)[O-])c1 (stereo not given) | -2% | . | ? | ?
Cn1c(CNC(=O)CCNC(=O)c2ccc(F)c(F)c2)cc(=O)n(C)c1=O | -6% | -3% | 27% | -6%
O=C(c1cc[n+]([O-])cc1)N1CCCC(N2CCN(c3cccc(C(F)(F)F)c3)CC2)C1 (stereo not given) | -4% | 1% | ? | 10µM*
COc1ccc(NC(=O)c2cc(-c3cc(Cl)ccc3C)n[nH]2)cn1 | -7% | . | ? | 23µM*
CC1(C)CC(=O)C=C(c2ccc(COC(=O)c3cccc(C(F)(F)F)c3)cc2)C1=O | 1% | . | ? | ?
O=C(/C=C/C(=O)Oc1ccccc1C(=O)O)Oc1ccccc1C(=O)O | . | 7%[56.1 µM] | 1% | -23%
Cc1ccc(Cl)cc1NC(=S)N/N=C/c1cccc2ccccc12 | . | 7% | 4.6µM* | 2.9µM*
CC(NC(=O)C1CCOCC1)c1nnc2n1CCN(Cc1ccc3cccnc3c1)CC2 (stereo not given) | . | . | -4% | 4%
O=C(Nc1nnc(-c2ccco2)o1)c1cccc(N2C(=O)CCC2=O)c1 | . | -4% | 6% | 12%
CCOC(=O)c1cc(NC(=O)c2ccccc2)c(=O)n2c1oc1ccccc12 | 0% | 0% | ? | -13%
Cc1ccc2c(CC(=O)Nc3ccc(S(=O)(=O)N4CCCC(C)C4)cc3)coc2c1 (stereo not given) | -2% | 4% | ? | ?
Cc1cccc(N2CCN(C(=O)C3CCC(CNS(=O)(=O)c4cccs4)CC3)CC2)c1C (stereo not given) | . | 5% | 13µM* | ?
CC1(C(=O)NS(=O)(=O)c2ccc(Cl)cc2)CCN1C(=O)Cc1ccsc1 (stereo not given) | -1% | . | -14% | -18%
Cc1ccc(NC(=O)Cn2nc(C)c3nn(-c4ccc(Cl)cc4)c(C)c3c2=O)cc1F | -8% | 0% | 16µM* | ?
NC1=NC[C@H](Cc2ccc(O)cc2)N1CCCCC1CCCCC1 | 1% | 6% | 2.6µM* | 4.6µM*
NCCC[C@@H](CC(=O)N[C@@H]1CCNC[C@H]1C(=O)N[C@H](CC(=O)N[C@@H](CCC(=O)O)CC(=O)O)Cc1c[nH]c2ccccc12)NC(=O)C[C@H](CO)NC(=O)[C@@H]1CNCC[C@H]1N | . | 1% | . | .
CC(=O)Oc1ccccc1C(=O)NC(C)CCc1ccccc1 (stereo not given) | -13% | 1% | ? | -19%
COc1cc(C(=O)N/N=C(\C)c2ccc3c(c2)OCO3)cc(OC)c1OC | . | 1% | 1.6µM* | 1.6µM*
CCCCCCN1C[C@@H](O)[C@H](n2cc(COC(=O)c3ccccc3)nn2)C[C@@H]1c1ccc(C)cc1 | -2% | . | 21µM* | 21µM*
COc1cccc(C(=O)N2c3nc(-c4ccco4)nn3C3(CCCCC3)[C@@H]3CCCC[C@@H]32)c1 | 0% | 5% | 16µM* | ?
